Our source for the growth values is PubChem BioAssay (NCI).

The panel holds about 83,000 compounds, 20% with a hit somewhere; the sample as a whole holds those more often.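 Assay: single dose, 48 h. Readout: percent growth (0 = no net growth; negative = cell death). Active: <10.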 A number with no mark means an inactive call. Active and inactive are the calls of the source.

Some test systems named below: NCI-H23 lung; NCI-H226 lung; NCI-H322M lung; HOP-62 NSCLC; NCI-H460 lung; HOP-92 NSCLC; NCI-H522 lung; A549/ATCC NSCLC; 786-0 renal; COLO 205 colon; DU-145 prostate; K-562 leukemia; MALME-3M melanoma; MDA-MB-231 breast; RXF 393 renal; SF-268 CNS; SF-295 CNS; SF-539 CNS; UACC-257 melanoma; M14 melanoma.
Experiment in all cases: NCI-60 one-dose screen, 48 h (100 = growth as untreated, 0 = no growth, -100 = all killed)
Holding throughout (conditions): 10 µM

With `COC(=O)c1cnc2c(c1)Oc1ccccc1-c1ccnn1-2`, the growth with NCI-H23 lung was 95.8%; with NCI-H226 lung, 83.9%; in the experiment on NCI-H322M lung it was 105%; with HOP-62 NSCLC, 92.5%; in the experiment on NCI-H460 lung it was 104%; with HOP-92 NSCLC, 86.9%. Moreover, the growth in the experiment on NCI-H522 lung was 80.3%; in the experiment on A549/ATCC NSCLC, 86.3%; in the experiment with 786-0 renal it was 90.6%; in the experiment on COLO 205 colon, 101%; with DU-145 prostate, 109%; with K-562 leukemia it was 90.7%. Also, the growth with MALME-3M melanoma was 101%; in the experiment on MDA-MB-231 breast, 94.8%; in the experiment with RXF 393 renal, 107%; in the experiment on SF-268 CNS, 98.7%; in the experiment with SF-295 CNS, 105%; in the experiment with SF-539 CNS, 97%. Moreover, the results for the growth in the experiment with UACC-257 melanoma and in the experiment on M14 melanoma were 101% and 98.8%, respectively.

With `COC(=O)[C@]12CC[C@@H](C)[C@H](C)[C@@H]1C1=CC[C@@H]3[C@@]4(C)CC(=O)[C@H](O)[C@@]5(C)COC(=C45)C[C@@]3(C)[C@]1(C)CC2`, the growth in the experiment with NCI-H23 lung was -66.5% (active); in the experiment with NCI-H226 lung, -74.7% (active); in the experiment with NCI-H322M lung, -73.4% (active); with HOP-62 NSCLC it was -74.7% (active); with NCI-H460 lung it was -51.8% (active); in the experiment with HOP-92 NSCLC it was -83.2% (active). The growth in the experiment with NCI-H522 lung was -76.3% (active); in the experiment with A549/ATCC NSCLC it was -60.4% (active); in the experiment on 786-0 renal it was -76.5% (active); with COLO 205 colon it was -80.6% (active); in the experiment with DU-145 prostate, -85.7% (active); in the experiment on K-562 leukemia, -24.9% (active). Also, the growth with MALME-3M melanoma is -75.7% (active); in the experiment with MDA-MB-231 breast, -72.5% (active); in the experiment on RXF 393 renal, -87.6% (active); in the experiment with SF-268 CNS, -67.2% (active); with SF-295 CNS, -77.8% (active); in the experiment with SF-539 CNS, -52.1% (active). Also, the growth in the experiment on UACC-257 melanoma is -75.1% (active); in the experiment with M14 melanoma, -66.3% (active).

For the compound `N#Cc1cnc2ccc(NCc3cnc[nH]3)cc2c1Nc1ccc(F)c(Cl)c1`, the growth is 78.8% in the experiment on NCI-H23 lung; 88.2% in the experiment with NCI-H226 lung; 1.96% (active) in the experiment on NCI-H322M lung; 94.3% in the experiment with HOP-62 NSCLC; 62.5% with NCI-H460 lung; 51.9% with HOP-92 NSCLC. Also, the growth was 10.2% in the experiment with NCI-H522 lung; 70.9% with A549/ATCC NSCLC; 65.7% in the experiment with 786-0 renal; 96.9% in the experiment with COLO 205 colon; 39.5% with DU-145 prostate; 66.8% in the experiment with K-562 leukemia. The growth with MALME-3M melanoma is 110%; with MDA-MB-231 breast, 78%; in the experiment with RXF 393 renal, 52.8%; with SF-268 CNS it was 63.2%; in the experiment with SF-295 CNS, 94.4%; in the experiment with SF-539 CNS, 92.1%. In addition, the growth in the experiment on UACC-257 melanoma was 84.3%; in the experiment with M14 melanoma, 72.1%.

Turning to `Brc1ccc(-c2cn3ccnc3c(-c3ccc(Br)cc3)n2)cc1`, the growth is 59.8% in the experiment with NCI-H23 lung; 70.6% with NCI-H226 lung; 86.7% with NCI-H322M lung; 33.2% with HOP-62 NSCLC; 16.8% with NCI-H460 lung; 55.8% in the experiment with HOP-92 NSCLC. Also, the growth was -14.9% (active) with NCI-H522 lung; 31.9% in the experiment with A549/ATCC NSCLC; 57.8% in the experiment with 786-0 renal; 7.83% (active) with COLO 205 colon; 72.7% with DU-145 prostate; 16.8% with K-562 leukemia. The growth in the experiment on MALME-3M melanoma was 39.5%; in the experiment with MDA-MB-231 breast it was 46.5%; with RXF 393 renal, 47%; with SF-268 CNS it was 56.9%; in the experiment on SF-295 CNS, 30.6%; with SF-539 CNS it was 52.5%. Besides, the values for the growth in the experiment with UACC-257 melanoma and with M14 melanoma were 67.4% and 20.1%, respectively.

`CCCn1c(=O)c2c(nc(-c3cccc(OCCCCl)c3)n2C)n(CCC)c1=O`: the growth was 59.1% in the experiment on NCI-H23 lung; 16.5% in the experiment with NCI-H226 lung; 41% with NCI-H322M lung; -18.3% (active) in the experiment with HOP-62 NSCLC; 24.4% in the experiment on NCI-H460 lung; -1.14% (active) with HOP-92 NSCLC. Besides, the growth in the experiment on NCI-H522 lung was 83.2%; with A549/ATCC NSCLC, 28.3%; in the experiment with 786-0 renal, 23.9%; with COLO 205 colon, 65.8%; in the experiment with DU-145 prostate it was 61.3%; in the experiment on K-562 leukemia it was 92.6%. The growth is 62.2% in the experiment with MALME-3M melanoma; 36.2% in the experiment on MDA-MB-231 breast; 37% in the experiment on RXF 393 renal; 59.9% in the experiment with SF-268 CNS; 15.3% in the experiment on SF-295 CNS; 63% in the experiment on SF-539 CNS. In addition, the growth was 82.1% in the experiment with UACC-257 melanoma and 68.6% with M14 melanoma.

Take `COc1ccc(-c2nnc(SCC(=O)c3ccccc3)o2)cc1`: the growth in the experiment on NCI-H23 lung is 91.2%; in the experiment with NCI-H226 lung, 97.5%; in the experiment on NCI-H322M lung, 107%; with HOP-62 NSCLC, 84.5%; in the experiment on NCI-H460 lung it was 105%; with HOP-92 NSCLC it was 89.2%. The growth is 83.9% with NCI-H522 lung; 98.1% in the experiment with A549/ATCC NSCLC; 79.4% in the experiment on 786-0 renal; 107% in the experiment with COLO 205 colon; 102% in the experiment with DU-145 prostate; 92.3% with K-562 leukemia. Moreover, the growth in the experiment on MALME-3M melanoma is 104%; in the experiment with MDA-MB-231 breast, 99.3%; in the experiment on RXF 393 renal it was 94.2%; in the experiment on SF-268 CNS, 102%; in the experiment on SF-295 CNS, 101%; with SF-539 CNS, 98.8%. Also, the growth in the experiment on UACC-257 melanoma is 89.4%; in the experiment on M14 melanoma it was 101%.

As to `NC(N)=NS(=O)(=O)c1ccc(Nc2ccc3nnc(-c4ccncc4)n3n2)cc1`, the growth was 102% in the experiment with NCI-H23 lung; 96.5% in the experiment on NCI-H226 lung; 103% in the experiment on NCI-H322M lung; 110% in the experiment on HOP-62 NSCLC; 98.3% with NCI-H460 lung; 107% in the experiment with HOP-92 NSCLC. Moreover, the growth in the experiment on NCI-H522 lung is -57.2% (active); in the experiment on A549/ATCC NSCLC it was 108%; in the experiment on 786-0 renal, 104%; with COLO 205 colon, 111%; in the experiment with DU-145 prostate, 111%; with K-562 leukemia it was 95.3%. The growth in the experiment on MALME-3M melanoma was 98.1%; with MDA-MB-231 breast, 102%; in the experiment with RXF 393 renal, 106%; in the experiment on SF-268 CNS, 102%; in the experiment on SF-295 CNS, 116%; with SF-539 CNS it was 100%. Besides, the values for the growth in the experiment on UACC-257 melanoma and with M14 melanoma were 127% and 105%, respectively.
